# Screening data deposited in PubChem by National Center for Advancing Translational Sciences (NCATS).
# SNCA viab count = reduces viability of HEK-293 SNCA reporter cells; HEK-293-SNCA-luc viability, GF-AFC fluorescence, 24 h; Potency, µM (highest dose often 57.1 µM), inactives show at the top dose activity change, negative = cytotoxicity, hits mostly cytotoxic; 150,000 tested, 0.12% active; AID 1671193;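 further: 0% = DMSO-treated cells and -100% = medium-only wells without cells; nearly all actives have a fitted effect of over 30% in size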
#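 HEK-293-SNCA-luc cells (1500/well) plated 24 h, then exposed 24 h to a dilution series; GF-AFC added 30 min at 37C, fluorescence 405/540 nm; normalised to medium-only and DMSO wells, Hill fit.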
# SNCA expr inhib = inhibitors of alpha-synuclein (SNCA) gene expression; HEK-293 SNCA-luciferase knock-in, luminescence, 24 h; Potency, µM (highest dose often 57.2 µM), inactives show top-dose activity change, negative = inhibition, actives largely listed as inhibitors; 140,000 tested, 0.17% active;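 further: plate controls were DMSO cells for no effect and cell-free wells for full effect; nearly all actives have a fitted effect of over 45% in size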
# GPT2 inhibitor = blocks human glutamate pyruvate transaminase 2. 100,000 tested, 0.25% active. Recombinant GPT2, coupled pyruvate oxidase/HRP Amplex Red fluorescence. AID 1671188. Potency, µM (top dose mostly 57.7 µM), inactives show at the highest dose activity change, negative = inhibition, actives largely listed as inhibitors. Q8TD30; further: nearly all actives have a fitted effect of over 60% in size
# Target sequence (Q8TD30 whole entry, looked up): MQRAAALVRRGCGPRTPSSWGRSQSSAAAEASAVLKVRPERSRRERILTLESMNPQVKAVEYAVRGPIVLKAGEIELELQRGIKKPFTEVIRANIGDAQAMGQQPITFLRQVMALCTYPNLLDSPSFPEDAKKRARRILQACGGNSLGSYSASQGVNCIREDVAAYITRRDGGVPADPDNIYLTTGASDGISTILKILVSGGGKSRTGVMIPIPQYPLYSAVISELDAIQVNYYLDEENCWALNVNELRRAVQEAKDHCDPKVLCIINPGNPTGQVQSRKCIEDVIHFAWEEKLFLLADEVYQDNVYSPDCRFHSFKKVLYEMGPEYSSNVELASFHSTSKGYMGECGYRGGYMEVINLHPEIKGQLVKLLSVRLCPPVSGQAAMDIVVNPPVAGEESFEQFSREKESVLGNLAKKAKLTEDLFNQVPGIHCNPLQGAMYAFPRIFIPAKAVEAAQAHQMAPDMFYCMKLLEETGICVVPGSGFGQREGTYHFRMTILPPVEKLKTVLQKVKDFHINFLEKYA
#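 Fluorescence read-out: pyruvate from GPT2 turnover coupled to pyruvate oxidase, HRP and Amplex Red (0.2mM ThPP, 0.2U/mL PO and HRP, 50uM Amplex final). Substrates 250uM a-KG, 2mM L-alanine; enzyme 10ng/uL; 30 min RT.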
# * hit, by the source's call; i = inactive; ? = inconclusive; . = no result shown; ! = not confirmed by another sample; [ ] = another dose, or the depositor's remark. Hits are enriched below; roughly 0.32% of the tested compounds scored in any of these assays. The call rests on the fitted dose curve; in most records, active means well fitted curve in the direction sought with a large enough effect; inconclusive means small, poorly fitted or top-dose-only effect, or another doubt; inactive means no such curve, though single readings can be large; an effect the other way counts as inactive or inconclusive. Unless noted, on the % scale 0 is the no-effect control and ±100 the full control effect; potency means the concentration at half of the fitted maximal effect.
SMILES,SNCA viab count,SNCA expr inhib,GPT2 inhibitor
COc1ccccc1-c1cccc(CN2CCC(NC(=O)c3cccc(Cl)c3)CC2)c1,-5%,-33%,-7%
COc1ccc2[nH]c3c(c2c1)CCNC31CCN(C(=O)c2cnccc2C)CC1,5%[12.5 µM],?,0%
CCOc1ccc(-c2cc3c(=O)n(CCNC(=O)c4ccncc4)ccn3n2)cc1,-2%,10%,-1%
C=C1C(=O)[C@@]23C(CC[C@@H]1[C@H]2O)[C@@]12CO[C@]3(O)[C@@H](O)[C@@H]1C(C)(C)CC[C@@H]2O (stereo partly specified),30µM*,34µM*,5%
Fc1ccc(-c2nc(-c3cccs3)c(-c3cccs3)[nH]2)cc1,-11%,-5%,.
CCOC(=O)C1CCCN(C(=O)c2cn3cc(-c4cccc(OC)c4)sc3n2)C1 (stereo unspecified),?,-11%,i
CCC1C(=O)N(C)c2cnc(Nc3ccc(C(=O)NC4CCC(N5CCN(CC6CC6)CC5)CC4)cc3OC)nc2N1C(C)C (stereo unspecified),24µM*,.,0%
O=C(/C=C/c1ccc(O)c(O)c1)O[C@@H]1[C@@H](O)[C@H](OC2CCCCC2O)O[C@H](CO)[C@H]1O (stereo partly specified),0%[23.9 µM],.,1%[27.3 µM]
COc1cccc([S+](=O)([O-])NC[C@@H]2CC[C@H]3C[C@@H]2C3(C)C)c1,?,7.1µM*,-10%[88.5 µM]
CCN1c2cc(C(=O)Nc3cccc(C(=O)OC)c3)ccc2C(=O)N2CCCCCC21 (stereo unspecified),6%[12.5 µM],-7%,i
COCCN1CCC2(C1)CN(C)c1ccc(C(=O)Nc3ccccc3)cc12 (stereo unspecified),-2%[87.6 µM],10µM*,4%[88.5 µM]
O=C(COc1ccc(F)cc1)N1CCOc2ccc(N3CCOCC3)cc2C1,-3%,11%,4%
Cc1nc(NCCN2CCOC2=O)c2sccc2n1,5%,-25%,i
CC1(C)[C@H]2CC[C@@H](CNC(=O)c3cccc(Br)c3)[C@@H]1C2,-15%[87.6 µM],-7%[87.6 µM],0%[88.5 µM]
Cc1ccc2c(c1)C(N1CCN(C)CC1)=Nc1cccnc1N2,2%,-6%,i
O=c1[nH]nc(Sc2ncc([N+](=O)[O-])s2)n1-c1ccc2c(c1)OCCO2,24µM*,?,-10%
O=c1cc(CN2CCOCC2)occ1OCCCCCSc1ccnc2cc(C(F)(F)F)ccc12,30µM*!,?,?
COc1ccc(NC(=O)CCS(=O)(=O)c2nc(-c3cccs3)cc(C(F)(F)F)n2)cc1,?,35µM*,.
COc1cccc(-c2cccc(CN3CCCC3C(=O)NCc3cccc(F)c3)c2)c1 (stereo unspecified),?,26%,i
CCCNC(=O)[C@H]1O[C@H]1C(=O)N[C@H](C(=O)N1CCC[C@@H]1C(=O)OC)C(C)CC (stereo partly specified),22µM*,?,i
CC(C)NC(=O)CN1CCN(c2nccc(N3CCC(O)CC3)n2)CC1,7%,?,i
COc1cccc(-c2ccc(C(=O)N3CCC(NC(=O)c4ccccc4F)CC3)cc2)c1,-2%[12.5 µM],13%,i
O=C(c1cccc2[nH]ccc12)N1CCCC(n2cc(-c3nc(C4CC4)no3)nn2)C1 (stereo unspecified),4%,34%,i
CN(C)c1ccc(/C=C/c2noc(-c3ccccc3O)n2)cc1,5%,80%,.
Cc1ccc(F)cc1S(=O)(=O)N[C@@H]1CCN(Cc2ccc(OC(C)C)cc2)C1,9.5µM*,.,3%
SMILES,SNCA viab count,SNCA expr inhib,GPT2 inhibitor
CN(C)C[C@@H]1CN(Cc2ccccc2)C[C@H]1NC(=O)c1nn(C)c2ccccc12,3%,6%,i
O=C(Nc1ccccc1)c1nc2c(o1)CCN(Cc1cccs1)CC2,-2%[87.6 µM],11µM*,5%[88.5 µM]
O[C@H]1CC[C@@H](Cc2cc(-c3ccc(F)cc3)on2)O[C@@H]1CNCc1ccccn1,-14%[87.6 µM],149%[87.6 µM],-14%[88.5 µM]
O=S(=O)(c1cccc2ccccc12)N1CCCC(CO)(Cc2cccc(Cl)c2)C1 (stereo unspecified),-15%,-4%,-4%
O=C(c1ccc(Cl)cc1)N1CCC(N2CCCC2)CC1,15%,0%[87.6 µM],-22%
O=C(O)COc1ccc(-c2nccc3c2C(=O)N(Cc2c[nH]c4ccccc24)CC(CNC(=O)c2cccc(Cl)c2)O3)cc1 (stereo unspecified),8%,-2%,-17%
COc1ccc(Nc2ccnc(N3CCC(NC(=O)c4cccc(OC)c4)CC3)n2)cc1,-2%,-7%,i
CCS(=O)(=O)c1ncc(Cl)c(C(=O)Nc2ccc(S(=O)(=O)N(C)c3ccccc3)cc2)n1,10µM*,2.8µM*,.
Cc1ccc(-c2nnc3ccc(NCCc4ccccc4)nn23)nc1,-3%[87.6 µM],-7%[87.6 µM],-12%[88.5 µM]
O=C(c1ccc(Nc2nccc(-c3cc4ccccc4s3)n2)cc1)N1CCC(N2CCCC2)CC1,30µM*!,?,?
COC(=O)[C@@H]1Cc2c([nH]c3ccccc23)[C@H]2C[C@@H](NC3CC3)C[C@@H](c3ccc(F)cc3)N21,?,28µM*,-24%[88.5 µM]
O=C1[C@H](Cc2ccc(O)cc2)N2C(=O)CCN(C(=O)NCc3ccccc3)[C@H]2CN1Cc1cccc2ccccc12,24µM*,?,i
COc1cc2c(NC3CCN(C(C)C)CC3)nc(N3CCC(F)(F)CC3)nc2cc1OCCCN1CCCC1,24µM*,.,-19%
CCOc1ccc(Nc2nc(-c3c(C)nc4ccccn34)cs2)cc1,?,-21%,?
COc1ccccc1-c1cccc(CN2CCC(NC(=O)Nc3ccccc3)CC2)c1,-3%,0%,?
COc1cccc(-c2cccc(C(=O)N3CCCC3C(=O)N3CCN(Cc4ccccc4)CC3)c2)c1 (stereo unspecified),-12%[12.5 µM],-20%,i
CCN(Cc1ccccc1)C(=O)CCC1CCN(S(=O)(=O)c2ccccc2)CC1,3%,-29%,1%
CN1CCOc2c(C(=O)NCCc3ccccc3)cc(N3CCOCC3)cc21,-5%[87.6 µM],2%[87.6 µM],?
O=C(NCc1cccc(C(F)(F)F)c1)c1ccc2nnc(-c3ccc(F)cc3)n2c1,-14%,80%,?
CNCC[C@H](Oc1cccc2ccccc12)c1cccs1,-13%,12%,9.7µM*!
COc1ccc(OC)c(CN2CCCn3nc(C)c(-c4ccccc4C(C)C)c32)c1,-29%[87.6 µM],?,i
COc1cc(OC)cc(-c2nn(-c3ccc(C)cc3C)c(OC(C)=O)c2-c2ccc(NC(C)=O)cc2)c1,-19%,-25%,13µM*
Cc1nn2c(c1-c1ccccc1OCc1ccccc1)N(Cc1ccccc1)CCC2,?,?,0%[88.5 µM]
Oc1ccccc1-c1nc(/C=C/c2ccccc2Cl)no1,4%,4.5µM*,.
Cc1nc(N2CCCC2)nc(N2CCC3(CC2)OCCCC3O)c1C (stereo unspecified),-15%,-3%,-23%
C=C(C)C(=O)O[C@H]1C[C@@](C)(O)C2(O)CCC(C)(/C=C3/OC(=O)C(COC)=C31)O2 (stereo partly specified),15µM*,.,i
O=C(NC1CCN(c2nccc(Nc3ccccc3F)n2)CC1)c1ccc(F)cc1,-20%[12.5 µM],?,i
Cc1cc(C)c2c(CC(=O)Nc3ccc(S(=O)(=O)N4CCCC(C)C4)cc3)coc2c1 (stereo unspecified),2%,?,.
